{"source": "the supplement of paper PMC8728848", "binders": {"B1": {"name": "Mnn9-2N3 (Aspergillus fumigatus) (protein)", "chain": "MAVARRMRRTNPITLLLAAILAIGFFIFVLSPSTTSASPVKAGSASSSSTSQQRREDNAAENPLSPPTKPFFKSQPVRHDGQQAPPPVVQYNLNQLSSTSTSAANGERILILTPMARFVPEYWDNVVKLTYPHELISIGFIIPKNKEGNAALAALEAAIAKTQSGPIDKRFASISILRQDFEPPLQSQDEKERHKISNQKARRESMSRARNSLLFTTLGPATAWVLWLDADIVETPPTLIQDLTAHDHPVLVPNCYQRYYNSEKKKMDVRPYDYNSWIDSSTAQSMAAEMGPDEILLEGYAEMPTYRTLMAHLADTANPNPKKVIELDGVGGTALMVKAEVHRDGAMFPAFPFYHLVETEGFAKMAKRLGYSVYGLPDYFVSRNFFFFFFFFFFG"}}, "assay_in_all_cases": "glycan array binding signal (z-score within array); higher = stronger binding", "settings_in_all_cases": "glycan notation: IUPAC condensed, linker removed", "key": {"[1]": {"molecular_target": "Fuc(a1-2)Gal(b1-3)GalNAc(b1-3)Gal(a1-4)Gal(b1-4)Glc", "summary_of_the_method": "(§1)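 The binding signal is a Z-score computed within each array. Data were drawn from 3228 arrays in the Consortium for Functional Glycomics database, restricted to those with a known protein sequence. Scores were averaged over arrays of the same protein sequence at different concentrations or buffers, and over linkers, and negative values can be taken as non-binding.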"}, "[2]": {"molecular_target": "Fuc(a1-2)Gal(b1-4)GlcNAc(b1-2)Man", "summary_of_the_method": "as §1"}, "[3]": {"molecular_target": "Fuc(a1-2)Gal(b1-4)[Fuc(a1-3)]GlcNAc(b1-2)Man(a1-3)[Fuc(a1-2)Gal(b1-4)[Fuc(a1-3)]GlcNAc(b1-2)Man(a1-6)]Man(b1-4)GlcNAc(b1-4)[Fuc(a1-6)]GlcNAc", "summary_of_the_method": "as §1"}, "[4]": {"molecular_target": "Fuc(a1-2)Gal3S(b1-4)GlcNAc", "summary_of_the_method": "as §1"}, "[5]": {"molecular_target": "Fuc(a1-2)[Gal(a1-3)]Gal(b1-4)[Fuc(a1-3)]GlcNAc", "summary_of_the_method": "as §1"}, "[6]": {"molecular_target": "Fuc(a1-2)[GalNAc(a1-3)]Gal(b1-3)GlcNAc", "summary_of_the_method": "as §1"}, "[7]": {"molecular_target": "Fuc(a1-2)[GalNAc(a1-3)]Gal(b1-4)GlcNAc", "summary_of_the_method": "as §1"}, "[8]": {"molecular_target": "Fuc(a1-2)[GalNAc(a1-3)]Gal(b1-4)GlcNAc(b1-2)Man(a1-3)[Fuc(a1-2)[GalNAc(a1-3)]Gal(b1-4)GlcNAc(b1-2)Man(a1-6)]Man(b1-4)GlcNAc(b1-4)GlcNAc", "summary_of_the_method": "as §1"}, "[9]": {"molecular_target": "Fuc(a1-2)[GalNAc(a1-3)]Gal(b1-4)GlcNAc(b1-3)[Fuc(a1-2)[GalNAc(a1-3)]Gal(b1-4)GlcNAc(b1-6)]GalNAc", "summary_of_the_method": "as §1"}, "[10]": {"molecular_target": "Fuc(a1-2)[GalNAc(a1-3)]Gal(b1-4)GlcNAc(b1-6)GalNAc", "summary_of_the_method": "as §1"}, "[11]": {"molecular_target": "Fuc(a1-3)[Gal3S(b1-4)]GlcNAc6S", "summary_of_the_method": "as §1"}, "Gal(a1-2)Gal": {"molecular_target": "Gal(a1-2)Gal", "summary_of_the_method": "as §1"}, "Gal(a1-3)Gal": {"molecular_target": "Gal(a1-3)Gal", "summary_of_the_method": "as §1"}, "[12]": {"molecular_target": "Gal(a1-3)Gal(b1-3)GlcNAc(b1-3)GalNAc", "summary_of_the_method": "as §1"}, "[13]": {"molecular_target": "Gal(a1-3)Gal(b1-4)[Fuc(a1-3)]GlcNAc(b1-2)Man(a1-3)[Gal(a1-3)Gal(b1-4)[Fuc(a1-3)]GlcNAc(b1-2)Man(a1-6)]Man(b1-4)GlcNAc(b1-4)GlcNAc", "summary_of_the_method": "as §1"}, "Gal(a1-4)GlcNAc": {"molecular_target": "Gal(a1-4)GlcNAc", "summary_of_the_method": "as §1"}, "[14]": {"molecular_target": "Gal(b1-3)GlcNAc(b1-6)[Gal(b1-3)]GalNAc", "summary_of_the_method": "as §1"}, "[15]": {"molecular_target": "Gal(b1-3)[Fuc(a1-4)]GlcNAc(b1-2)Man(a1-3)[Gal(b1-3)[Fuc(a1-4)]GlcNAc(b1-2)Man(a1-6)]Man(b1-4)GlcNAc(b1-4)[Fuc(a1-6)]GlcNAc", "summary_of_the_method": "as §1"}, "[16]": {"molecular_target": "Gal(b1-4)GlcNAc(b1-3)Gal(b1-4)GlcNAc", "summary_of_the_method": "as §1"}, "[17]": {"molecular_target": "Gal(b1-4)GlcNAc(b1-3)Gal(b1-4)GlcNAc(b1-2)Man(a1-3)[Gal(b1-4)GlcNAc(b1-3)Gal(b1-4)GlcNAc(b1-2)Man(a1-6)]Man(b1-4)GlcNAc(b1-4)GlcNAc", "summary_of_the_method": "as §1"}, "Gal3S(b1-4)Glc": {"molecular_target": "Gal3S(b1-4)Glc", "summary_of_the_method": "as §1"}, "Gal3S(b1-4)Glc6S": {"molecular_target": "Gal3S(b1-4)Glc6S", "summary_of_the_method": "as §1"}, "Gal6P(b1-4)GlcNAc": {"molecular_target": "Gal6P(b1-4)GlcNAc", "summary_of_the_method": "as §1"}, "Gal6S(b1-3)GlcNAc6S": {"molecular_target": "Gal6S(b1-3)GlcNAc6S", "summary_of_the_method": "as §1"}, "GalNAc(b1-4)GlcNAc": {"molecular_target": "GalNAc(b1-4)GlcNAc", "summary_of_the_method": "as §1"}, "GalNAc(b1-6)GalNAc": {"molecular_target": "GalNAc(b1-6)GalNAc", "summary_of_the_method": "as §1"}, "[18]": {"molecular_target": "GalNAc3S(b1-4)[Fuc(a1-3)]GlcNAc", "summary_of_the_method": "as §1"}, "GalNAc6S(b1-4)GlcNAc": {"molecular_target": "GalNAc6S(b1-4)GlcNAc", "summary_of_the_method": "as §1"}, "GlcA(b1-3)Gal": {"molecular_target": "GlcA(b1-3)Gal", "summary_of_the_method": "as §1"}, "[19]": {"molecular_target": "GlcNAc(b1-2)[GlcNAc(b1-4)]Man(a1-3)[GlcNAc(b1-4)][GlcNAc(b1-2)[GlcNAc(b1-6)]Man(a1-6)]Man(b1-4)GlcNAc(b1-4)GlcNAc", "summary_of_the_method": "as §1"}, "Kdn(a2-3)Gal(b1-3)GalNAc": {"molecular_target": "Kdn(a2-3)Gal(b1-3)GalNAc", "summary_of_the_method": "as §1"}, "[20]": {"molecular_target": "Man(a1-2)Man(a1-6)[Man(a1-3)]Man(a1-6)[Man(a1-2)Man(a1-2)Man(a1-3)]Man(b1-4)GlcNAc(b1-4)GlcNAc", "summary_of_the_method": "as §1"}, "[21]": {"molecular_target": "Neu5Ac(a2-3)Gal(b1-3)GalNAc6S", "summary_of_the_method": "as §1"}, "[22]": {"molecular_target": "Neu5Ac(a2-3)Gal(b1-3)GlcNAc(b1-3)GalNAc", "summary_of_the_method": "as §1"}, "[23]": {"molecular_target": "Neu5Ac(a2-3)Gal(b1-4)GlcNAc(b1-2)Man(a1-3)[GlcNAc(b1-4)][Neu5Ac(a2-3)Gal(b1-4)GlcNAc(b1-2)Man(a1-6)]Man(b1-4)GlcNAc(b1-4)GlcNAc", "summary_of_the_method": "as §1"}, "[24]": {"molecular_target": "Neu5Ac(a2-3)Gal(b1-4)GlcNAc(b1-2)[Neu5Ac(a2-3)Gal(b1-4)GlcNAc(b1-6)]Man(a1-6)[Neu5Ac(a2-3)Gal(b1-4)GlcNAc(b1-2)Man(a1-3)][GlcNAc(b1-4)]Man(b1-4)GlcNAc(b1-4)GlcNAc", "summary_of_the_method": "as §1"}, "[25]": {"molecular_target": "Neu5Ac(a2-3)Gal(b1-4)GlcNAc(b1-3)Gal(b1-3)GlcNAc", "summary_of_the_method": "as §1"}, "[26]": {"molecular_target": "Neu5Ac(a2-3)[GalNAc(b1-4)]Gal(b1-4)GlcNAc(b1-3)GalNAc", "summary_of_the_method": "as §1"}, "[27]": {"molecular_target": "Neu5Ac(a2-6)Gal(b1-4)GlcNAc(b1-2)Man(a1-3)[GlcNAc(b1-2)Man(a1-6)]Man(b1-4)GlcNAc(b1-4)GlcNAc", "summary_of_the_method": "as §1"}, "[28]": {"molecular_target": "Neu5Ac(a2-6)Gal(b1-4)GlcNAc(b1-2)Man(a1-3)[Neu5Ac(a2-6)Gal(b1-4)GlcNAc(b1-2)Man(a1-6)]Man(b1-4)GlcNAc(b1-4)[Fuc(a1-6)]GlcNAc", "summary_of_the_method": "as §1"}, "Neu5Ac(a2-6)GalNAc": {"molecular_target": "Neu5Ac(a2-6)GalNAc", "summary_of_the_method": "as §1"}, "[29]": {"molecular_target": "Neu5Ac(a2-8)Neu5Ac(a2-3)Gal(b1-4)Glc", "summary_of_the_method": "as §1"}, "Neu5Gc(a2-3)Gal(b1-4)Glc": {"molecular_target": "Neu5Gc(a2-3)Gal(b1-4)Glc", "summary_of_the_method": "as §1"}}, "note": "Only a selection was taken, and the strongest signals are over-represented in it overall.", "data": [{"binder": "B1", "values": [{"measurement": "glycan array binding signal (z-score)", "setting": "[1]", "result": -0.365}, {"measurement": "glycan array binding signal (z-score)", "setting": "[2]", "result": -1.25}, {"measurement": "glycan array binding signal (z-score)", "setting": "[3]", "result": 3.21}, {"measurement": "glycan array binding signal (z-score)", "setting": "[4]", "result": 1.83}, {"measurement": "glycan array binding signal (z-score)", "setting": "[5]", "result": -0.761}, {"measurement": "glycan array binding signal (z-score)", "setting": "[6]", "result": -1.58}, {"measurement": "glycan array binding signal (z-score)", "setting": "[7]", "result": 0.402}, {"measurement": "glycan array binding signal (z-score)", "setting": "[8]", "result": 0.31}, {"measurement": "glycan array binding signal (z-score)", "setting": "[9]", "result": -0.67}, {"measurement": "glycan array binding signal (z-score)", "setting": "[10]", "result": 2.39}, {"measurement": "glycan array binding signal (z-score)", "setting": "[11]", "result": 3.29}, {"measurement": "glycan array binding signal (z-score)", "setting": "Gal(a1-2)Gal", "result": 3.25}, {"measurement": "glycan array binding signal (z-score)", "setting": "Gal(a1-3)Gal", "result": -0.434}, {"measurement": "glycan array binding signal (z-score)", "setting": "[12]", "result": -0.015}, {"measurement": "glycan array binding signal (z-score)", "setting": "[13]", "result": 2.41}, {"measurement": "glycan array binding signal (z-score)", "setting": "Gal(a1-4)GlcNAc", "result": 2.75}, {"measurement": "glycan array binding signal (z-score)", "setting": "[14]", "result": -0.321}, {"measurement": "glycan array binding signal (z-score)", "setting": "[15]", "result": -0.841}, {"measurement": "glycan array binding signal (z-score)", "setting": "[16]", "result": -0.099}, {"measurement": "glycan array binding signal (z-score)", "setting": "[17]", "result": 3.03}, {"measurement": "glycan array binding signal (z-score)", "setting": "Gal3S(b1-4)Glc", "result": 3.44}, {"measurement": "glycan array binding signal (z-score)", "setting": "Gal3S(b1-4)Glc6S", "result": 1.42}, {"measurement": "glycan array binding signal (z-score)", "setting": "Gal6P(b1-4)GlcNAc", "result": 2.57}, {"measurement": "glycan array binding signal (z-score)", "setting": "Gal6S(b1-3)GlcNAc6S", "result": 2.52}, {"measurement": "glycan array binding signal (z-score)", "setting": "GalNAc(b1-4)GlcNAc", "result": -0.366}, {"measurement": "glycan array binding signal (z-score)", "setting": "GalNAc(b1-6)GalNAc", "result": -0.275}, {"measurement": "glycan array binding signal (z-score)", "setting": "[18]", "result": -0.385}, {"measurement": "glycan array binding signal (z-score)", "setting": "GalNAc6S(b1-4)GlcNAc", "result": -0.802}, {"measurement": "glycan array binding signal (z-score)", "setting": "GlcA(b1-3)Gal", "result": 0.326}, {"measurement": "glycan array binding signal (z-score)", "setting": "[19]", "result": -0.559}, {"measurement": "glycan array binding signal (z-score)", "setting": "Kdn(a2-3)Gal(b1-3)GalNAc", "result": -2.43}, {"measurement": "glycan array binding signal (z-score)", "setting": "[20]", "result": -0.789}, {"measurement": "glycan array binding signal (z-score)", "setting": "[21]", "result": 2.97}, {"measurement": "glycan array binding signal (z-score)", "setting": "[22]", "result": -0.456}, {"measurement": "glycan array binding signal (z-score)", "setting": "[23]", "result": -1.34}, {"measurement": "glycan array binding signal (z-score)", "setting": "[24]", "result": -0.217}, {"measurement": "glycan array binding signal (z-score)", "setting": "[25]", "result": 0.123}, {"measurement": "glycan array binding signal (z-score)", "setting": "[26]", "result": -2.19}, {"measurement": "glycan array binding signal (z-score)", "setting": "[27]", "result": -1.47}, {"measurement": "glycan array binding signal (z-score)", "setting": "[28]", "result": 0.808}, {"measurement": "glycan array binding signal (z-score)", "setting": "Neu5Ac(a2-6)GalNAc", "result": 2.59}, {"measurement": "glycan array binding signal (z-score)", "setting": "[29]", "result": 2.12}, {"measurement": "glycan array binding signal (z-score)", "setting": "Neu5Gc(a2-3)Gal(b1-4)Glc", "result": -0.055}]}]}
